We go through 7 molecules from PubChem BioAssay (Tox21).

Inconclusive results are not listed. Activity calls are given as the source filed them. Unless noted, calls come from the whole dose curve.

Test [1] is described as follows: Nuclear factor erythroid 2-related factor 2/antioxidant responsive element (Nrf2/ARE) small molecule agonists: qHTS cell viability counter screen in human keratinocytes (AID 1919968; active = well fitted curve in the direction sought with a large enough effect in the repeat runs; an effect the other way counts as inactive or inconclusive; note: nearly all actives have a fitted effect of over 55% in size). The method in brief: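 Fluorescence read-out from CellTiter-Fluor after 1 h at 37 C. Wells held HaCaT-derived ARE-luciferase reporter cells (1,500/well) treated 23 h with DMSO-dissolved compounds. Run in the same wells as the luciferase agonist read.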
(In general: Quantitative high-throughput screening tests each substance at several concentrations.)

Test [2] in a line: Nuclear factor erythroid 2-related factor 2/antioxidant responsive element (Nrf2/ARE) small molecule agonists: luciferase reporter gene qHTS assay in human keratinocytes (AID 1919969). Note: nearly all actives have a fitted effect of over 35% in size. Note: potency is the fitted concentration of half-maximal effect.
The target of test [3] is Gonadotropin-releasing hormone receptor (Homo sapiens) (UniProt P30968). The test is described as follows: Human gonadotropin-releasing hormone receptor (GnRHR) small molecule agonists, calcium flux assay in GnRHR-HEK293 cells (AID 1920063). Note: nearly all actives have a fitted effect of over 35% in size. The method in brief:
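Calcium-dye fluorescence, Ex/Em=480/540, recorded every 1 sec over 3 min after compound addition to GnRHR-HEK293 cells. Cells had been seeded 18 hours earlier and dye-loaded for 1 hour at 37 C. Fifteen concentrations, triplicates.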
(In general: A change in cytosolic calcium serves as a functional read-out for many receptors and channels.)

The target in test [4] is KiSS-1 receptor (Homo sapiens) (UniProt Q969F8). Description: Human kisspeptin (KISS1R) small molecule agonists, calcium flux assay in KISS1R-HEK293 cells (AID 1920064; active = well fitted curve in the direction sought with a large enough effect in the repeat runs; an effect the other way counts as inactive or inconclusive). The gist of the method:
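Calcium flux read-out: kinetic fluorescence at Ex/Em=480/540, 1 s intervals over 3 min, after pin-tool compound addition to dye-loaded KISS1R-HEK293 cells. Fifteen concentrations, triplicates.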

A short description of test [5]: G protein-coupled receptor (GPCR) small molecule agonists, calcium flux assay: HEK293 wild type cell line counter screen (AID 1920065). The gist of the method: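 Agonist mode; 18 h seeding at 37 C, 1 h dye load at 37 C; compounds pinned from DMSO, ATP as positive control; kinetic fluorescence 480/540 nm, 3 min, 1 s reads; 15 concentrations, triplicate.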
Test [6] is described as follows: p53 small molecule agonists, cell-based qHTS assay with human liver microsomes (AID 1963577).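 Note: p53 response element beta-lactamase reporter cells with liver microsomes plus NADPH.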 The gist of the method:
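In this qHTS, p53 response-element beta-lactamase cells receive test compound together with a microsome/NADPH activating system (0.5 mg/mL final each) and are incubated 16 h at 37 C before LiveBLAzer fluorescence detection.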

A short description of test [7]: p53 small molecule agonists, cell-based qHTS assay with rat liver microsomes (AID 1963578). The method in brief: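 Agonist mode in p53RE-bla reporter cells, with compounds co-incubated 16 h at 37 C alongside 0.5 mg/mL rat liver microsomes and 0.5 mg/mL NADPH (final), followed by a 2 h LiveBLAzer detection step.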
The nature of test [8]: p53 small molecule agonists, cell-based qHTS assay with human liver microsomes: qHTS cell viability counter screen (AID 1963579). Note: nearly all actives have a fitted effect of over 45% in size. The gist of the method: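 Metabolically activated exposure: compounds, human liver microsomes and NADPH (0.5 mg/mL final apiece) were added to p53RE-bla cells seeded 5 h earlier, left 16 h at 37 C, and then assessed for viability by CellTiter-Glo luminescence.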

Test [9] can be described thus: p53 small molecule agonists, cell-based qHTS assay with rat liver microsomes: qHTS cell viability counter screen (AID 1963580). Note: nearly all actives have a fitted effect of over 45% in size. The gist of the method:
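Luminescent ATP readout (CellTiter-Glo, 30 min at room temperature) reports viability of p53RE-bla HCT-116 cells after 16 h at 37 C with test compounds under metabolic activation by rat liver microsomes and NADPH at 0.5 mg/mL final each.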

Test [10] in a line: p53 small molecule agonists, cell-based qHTS assay: qHTS cell viability counter screen (AID 1963581). Note: nearly all actives have a fitted effect of over 45% in size. The method in brief:
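Cytotoxicity read-out: ATP-based luminescence (CellTiter-Glo, 30 min RT) measured in the same wells as the p53 reporter assay, HCT-116 p53RE-bla cells, 16 h compound exposure at 37 C.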

Test [11] in a line: p53 small molecule agonists, cell-based qHTS assay (AID 1963582; active = well fitted activation curve with a large enough effect in the signal ratio in the repeat runs, not every such curve was filed as active; the % refers to the signal ratio). The gist of the method: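 Fluorescence intensity read-out of a beta-lactamase reporter under a p53 response element. Cells were exposed to DMSO-dissolved compounds for 16 h at 37 C, then developed with FRET substrate for 2 h at RT.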
Test [12] has as its target 5-hydroxytryptamine receptor 2A (Homo sapiens) (UniProt P28223). Description: 5-hydroxytryptamine receptor 2A (HTR2A) small molecule antagonists, cell-based qHTS assay (AID 1963586). Note: nearly all actives have a fitted effect of over 45% in size. The method in brief: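 CHO cells stably expressing human HTR2A were plated for 18 h at 37 C, then loaded with calcium dye for 1 h. Compounds were preincubated 5 min at room temperature before DOI (4 nM solution) was added. Kinetic fluorescence was read for 3 min.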

For test [13] the target is unchanged. The test is described as follows: 5-hydroxytryptamine receptor 2A (HTR2A) small molecule agonists, cell-based qHTS assay (AID 1963587). Note: nearly all actives have a fitted effect of over 30% in size. The gist of the method: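 HTR2A-CHO cells, plated 18 h at 37 C/5% CO2, dye-loaded 1 h at 37 C; compounds in DMSO added by pin tool (agonist mode). Intracellular calcium flux read as kinetic fluorescence on FDSS over 2 min at 1 s intervals.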

Test [14] has as its target Muscarinic acetylcholine receptor M1 (Homo sapiens) (UniProt P11229). Description: Cholinergic receptor muscarinic 1 (CHRM1) small molecule antagonists, cell-based qHTS assay (AID 1963588). Note: nearly all actives have a fitted effect of over 40% in size. The gist of the method: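 Compounds were tested at 15 concentrations in three independent runs. Dye-loaded CHRM1-CHO cells were exposed 5 min at room temperature before stimulation by acetylcholine added at 50nM. Intracellular calcium was read kinetically on FDSS for 3 min.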

Test [15] shares this target. Description: Cholinergic receptor muscarinic 1 (CHRM1) small molecule agonists, cell-based qHTS assay (AID 1963589). Note: nearly all actives have a fitted effect of over 35% in size. The gist of the method:
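Calcium flux read-out: kinetic fluorescence at 1 sec intervals after pin-tool compound addition to dye-loaded CHRM1-CHO cells (human M1). Agonist mode; 15 concentrations tested in triplicate independent runs.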

Test [16] can be described thus: cAMP Responsive Elements (CRE) small molecule antagonists, cell-based qHTS assay (AID 1963591; active = well fitted inhibition curve with a large enough effect in the signal ratio in the repeat runs, not every such curve was filed as active; the % refers to the signal ratio). The gist of the method: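 HEK293T CRE-bla; 18 h preincubation; compound pin-transfer; NKH477 0.25 uM final, 3 h, 37 C; LiveBLAzer FRET substrate 2 h RT.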
Test [17] concerns the target Beta-2 adrenergic receptor (Homo sapiens) (UniProt P07550). The test is described as follows: Adrenergic beta2 receptor (ADRB2) small molecule antagonists, cell-based qHTS assay (AID 1963592). Note: series mostly up to about 92 µM; nearly all actives have a fitted effect of over 50% in size. The method in brief: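 Assay format: CHO-ADRB2 cells, 18-20hr seeding at 37C/5% CO2, then compound plus 1nM isoproterenol agonist mix for 0.5hr RT. Homogeneous time-resolved fluorescence cAMP detection after 1hr, expressed as 665/615 nm ratio.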

The target is the same in test [18]. Description: Adrenergic beta2 receptor (ADRB2) small molecule agonists, cell-based qHTS assay (AID 1963593).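 Note: CHO cells stably overexpressing human ADRB2.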 The gist of the method:
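CHO cells stably over-expressing ADRB2 were plated overnight at 37C, then dosed with compounds plus a stimulation mix containing 100uM IBMX and 25uM Ro-20-1724 for 0.5hr at room temperature. cAMP was measured by HTRF competition, 1hr.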

Test [19] concerns the target D(2) dopamine receptor (Homo sapiens) (UniProt P14416). Description: Dopamine D2 receptor (DRD2) small molecule agonists, cell-based qHTS assay (AID 1963594). Note: nearly all actives have a fitted effect of over 35% in size. The method in brief:
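HEK293 cells stably expressing DRD2 were cultured 24 h at 37 C, then given Ro20-1724 (0.1 mM final) and compounds for 10 min at room temperature. NKH477 (200nM) was then added for 30 min. cAMP was read by HTRF.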

Test [20] shares this target. The test is described as follows: Dopamine D2 receptor (DRD2) small molecule antagonists, cell-based qHTS assay (AID 1963595; active = well fitted inhibition curve with a large enough effect in the signal ratio in the repeat runs, with a control signal flat; the % refers to the signal ratio). The method in brief:
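Human DRD2 antagonist qHTS measuring cAMP by HTRF. The cells are exposed to compound for 10 min, then to NKH477 (200 nM) and quinpirole (12 nM) for 30 min at RT, with Ro20-1724 (0.1 mM) present throughout.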

D(2) dopamine receptor (Homo sapiens), sequence (P14416 whole entry, looked up): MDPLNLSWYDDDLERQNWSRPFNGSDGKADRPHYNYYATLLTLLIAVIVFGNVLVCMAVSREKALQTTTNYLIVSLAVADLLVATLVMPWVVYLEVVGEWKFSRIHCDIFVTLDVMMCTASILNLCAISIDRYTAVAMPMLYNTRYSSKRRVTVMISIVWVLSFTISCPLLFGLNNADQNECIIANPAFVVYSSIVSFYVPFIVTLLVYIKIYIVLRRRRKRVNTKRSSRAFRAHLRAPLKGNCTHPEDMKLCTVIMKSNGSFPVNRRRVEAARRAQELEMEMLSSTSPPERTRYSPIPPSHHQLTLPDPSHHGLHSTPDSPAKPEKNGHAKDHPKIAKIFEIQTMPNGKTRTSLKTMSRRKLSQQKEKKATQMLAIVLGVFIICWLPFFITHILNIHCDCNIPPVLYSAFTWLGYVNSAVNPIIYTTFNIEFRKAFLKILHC
Muscarinic acetylcholine receptor M1 (Homo sapiens), sequence (P11229 whole entry, looked up): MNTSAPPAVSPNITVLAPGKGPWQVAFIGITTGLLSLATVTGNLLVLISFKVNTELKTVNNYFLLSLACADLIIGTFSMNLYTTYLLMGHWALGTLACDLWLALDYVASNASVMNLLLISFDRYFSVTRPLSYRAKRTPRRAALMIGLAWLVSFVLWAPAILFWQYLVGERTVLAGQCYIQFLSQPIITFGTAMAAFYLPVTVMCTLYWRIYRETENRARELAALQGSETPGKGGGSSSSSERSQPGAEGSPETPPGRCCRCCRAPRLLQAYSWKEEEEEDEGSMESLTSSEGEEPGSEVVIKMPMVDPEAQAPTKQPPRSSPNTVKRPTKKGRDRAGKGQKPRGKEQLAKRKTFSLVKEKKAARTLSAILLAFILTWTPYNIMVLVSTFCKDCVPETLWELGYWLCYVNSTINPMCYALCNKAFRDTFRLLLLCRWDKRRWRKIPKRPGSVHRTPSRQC
5-hydroxytryptamine receptor 2A (Homo sapiens), sequence (P28223 whole entry, looked up): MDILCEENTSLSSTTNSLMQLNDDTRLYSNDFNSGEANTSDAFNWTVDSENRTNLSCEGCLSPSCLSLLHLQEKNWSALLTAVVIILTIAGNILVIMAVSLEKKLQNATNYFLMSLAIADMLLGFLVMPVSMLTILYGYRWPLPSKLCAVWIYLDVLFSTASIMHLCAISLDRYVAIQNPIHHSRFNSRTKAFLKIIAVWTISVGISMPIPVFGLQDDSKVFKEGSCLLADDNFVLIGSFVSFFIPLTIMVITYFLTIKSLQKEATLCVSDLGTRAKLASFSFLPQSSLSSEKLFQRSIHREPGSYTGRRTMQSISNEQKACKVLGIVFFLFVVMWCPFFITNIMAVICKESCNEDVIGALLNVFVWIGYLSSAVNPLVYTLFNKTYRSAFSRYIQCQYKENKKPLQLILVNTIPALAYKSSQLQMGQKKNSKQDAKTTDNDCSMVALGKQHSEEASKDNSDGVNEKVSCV
KiSS-1 receptor (Homo sapiens), sequence (Q969F8 whole entry, looked up): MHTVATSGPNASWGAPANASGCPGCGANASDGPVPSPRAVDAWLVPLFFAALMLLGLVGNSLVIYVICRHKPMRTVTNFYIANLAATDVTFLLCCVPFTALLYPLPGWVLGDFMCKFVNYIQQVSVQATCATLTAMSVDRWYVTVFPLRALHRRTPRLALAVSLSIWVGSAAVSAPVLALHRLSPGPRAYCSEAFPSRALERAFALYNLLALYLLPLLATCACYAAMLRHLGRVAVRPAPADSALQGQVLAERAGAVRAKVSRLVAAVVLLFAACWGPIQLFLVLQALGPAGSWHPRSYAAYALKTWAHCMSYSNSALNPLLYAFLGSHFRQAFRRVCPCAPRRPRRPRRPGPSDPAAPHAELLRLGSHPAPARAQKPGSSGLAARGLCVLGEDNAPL
Gonadotropin-releasing hormone receptor (Homo sapiens), sequence (P30968 whole entry, looked up): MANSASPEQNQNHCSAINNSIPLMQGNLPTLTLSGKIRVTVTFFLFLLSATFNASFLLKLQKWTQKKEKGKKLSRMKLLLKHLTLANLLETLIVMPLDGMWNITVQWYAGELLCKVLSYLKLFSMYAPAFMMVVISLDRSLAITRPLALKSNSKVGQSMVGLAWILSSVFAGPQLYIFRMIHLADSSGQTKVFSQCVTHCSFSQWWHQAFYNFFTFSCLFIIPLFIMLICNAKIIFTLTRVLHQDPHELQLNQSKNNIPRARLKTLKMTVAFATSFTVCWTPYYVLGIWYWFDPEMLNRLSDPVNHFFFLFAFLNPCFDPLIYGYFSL
Beta-2 adrenergic receptor (Homo sapiens), sequence (P07550 whole entry, looked up): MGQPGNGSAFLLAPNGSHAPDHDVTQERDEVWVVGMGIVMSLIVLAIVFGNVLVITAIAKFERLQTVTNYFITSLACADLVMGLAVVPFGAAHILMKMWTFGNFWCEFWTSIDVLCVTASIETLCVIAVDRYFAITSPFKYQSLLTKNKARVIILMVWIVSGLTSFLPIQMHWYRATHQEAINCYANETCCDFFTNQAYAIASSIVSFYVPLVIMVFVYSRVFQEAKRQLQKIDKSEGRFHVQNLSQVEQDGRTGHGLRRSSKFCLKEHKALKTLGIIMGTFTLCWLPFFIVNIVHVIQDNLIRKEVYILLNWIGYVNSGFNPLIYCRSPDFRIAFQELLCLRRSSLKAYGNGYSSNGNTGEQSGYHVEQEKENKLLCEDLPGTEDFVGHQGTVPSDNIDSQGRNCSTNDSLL

On to `Cc1cncc(C)c1`, for which the Potency result in [1], in [2], in test [3], in [4], in test [5] and in test [6] was “inactive” in each case. Also, the Potency entry in test [7], in [8], in test [9], in test [10], in test [11] and in test [12] was “inactive” in each case. The Potency result in test [13], in [14], in [15], in test [16], in test [17] and in test [18] was “inactive” throughout. Besides, the Potency result in [19] and in test [20] was “inactive” each time.

In the case of `CCCCC1CCC(O)CC1` (centres undefined), the Potency result in [1], in test [2], in test [3], in test [4], in test [5] and in test [6] was “inactive” each time. In addition, the Potency entry in test [7], in [8], in test [9], in test [10], in test [11] and in [12] was “inactive” each time. The Potency entry in test [13], in test [14], in [16], in [17], in [18] and in test [19] was “inactive” each time. The Potency result in test [20] is “inactive”.

In the case of `c1ccc(SCCSc2ccccc2)cc1`, the Potency entry in [1], in [3], in [4], in test [5], in test [6] and in [7] was “inactive” in each case. For the same molecule, the Potency result in test [8], in test [9], in test [10], in test [11], in [12] and in test [13] was “inactive” in each case. The Potency result in test [14], in [15], in [16], in test [17], in test [19] and in test [20] was “inactive” in each case. In addition, in [2], the Potency was 12.1 µM (active).

For the molecule `CC(C)C(=O)C(C)C`, the Potency result in test [1], in test [2], in test [3], in [4], in test [5] and in test [6] was “inactive” throughout. For the same molecule, the Potency result in test [7], in test [8], in [9], in [10], in [11] and in test [12] was “inactive” in each case. In addition, the Potency entry in test [13], in test [14], in test [15], in test [16], in test [17] and in test [19] was “inactive” each time. Besides, the Potency result in test [20] is “inactive”.

Take `C=C(C)C(=O)OCCC[Si](Cl)(Cl)Cl`: the Potency result in [1], in [2], in test [3], in [4], in test [5] and in test [6] was “inactive” in each case. In addition, the Potency result in test [7], in test [8], in test [9], in [10], in test [11] and in test [12] was “inactive” each time. For the same molecule, the Potency result in test [13], in test [14], in test [16], in [17], in test [18] and in test [19] was “inactive” throughout.

For the molecule `C=CCCC=C`, the Potency result in test [1], in [3], in test [4], in test [5], in test [6] and in test [7] was “inactive” each time. Further, the Potency result in test [8], in test [9], in [10], in [11], in test [12] and in [13] was “inactive” in each case. For the same molecule, the Potency result in test [14], in [15], in test [16], in test [17], in test [18] and in [19] was “inactive” throughout. Besides, the Potency in test [2] was 70.5 µM (active).

Turning to `CC(C)CCCC(C)CCO` (centres undefined), the Potency entry in [1], in test [2], in test [3], in test [4], in test [5] and in test [6] was “inactive” each time. The Potency result in [7], in [8], in test [9], in test [10], in [11] and in test [12] was “inactive” in each case. In addition, the Potency entry in [13], in test [14], in [15], in test [16], in test [17] and in [18] was “inactive” in each case. In addition, the Potency result in [19] and in test [20] was “inactive” in each case.
